# Results published in PubChem BioAssay (Tox21).
# Inconclusive results are not listed. The source made the active and inactive calls. Calls come from the whole dose curve; as a rule, active = well fitted cell-killing curve with a large enough effect in the repeat runs; inconclusive = weak or mixed curves, or effect the other way; inactive = flat fitted curve, though single readings scatter.
# Assay: qHTS assay to identify small molecule that activate the aryl hydrocarbon receptor (AhR) signaling pathway - cell viability counter screen (AID 743086); note: nearly all actives have a fitted effect of over 45% in size;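 for viability change, negative = cytotoxic: HepG2 liver cells carrying the AhR DRE luciferase reporter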
# Details: HepG2-AhR-luc viability, CellTiter-Fluor, 24 h; series mostly up to 70.3 µM; viability change, negative = cytotoxic: at the top concentration
# From the text: U.S. Tox21 Program National Center for Advancing Translational Sciences [NCATS] NIH Chemical Genomics Center [NCGC] U.S. Environmental Protection Agency [EPA] National Institutes of Environmental Health Sciences [NIEHS] National Toxicology Program [NTP] U.S. Food and Drug Administration [FDA] Tox21 Assay overview: The Aryl hydrocarbon Receptor (AhR), a member of the family of basic helix-loop-helix transcription factors, is crucial to adaptive responses to environmental changes. AhR mediates cellular responses to environmental pollutants such as aromatic hydrocarbons through induction of phase I and II enzymes but also interacts with other nuclear receptor signaling pathways A cell based HepG2-AhR-luc assay (HG2L7.5c1 cell line, developed by Dr. Michael S. Denison, University of California at Davis) was used to assess the activation of AhR. HepG2 (human hepatocellular carcinoma) cells were stably transfected with an Ah receptor-responsive firefly luciferase reporter gene plasmid containing 20 dioxin responsive elements and luciferase reporter gene. Increased luciferase activity can be used to identify the compounds that induce AhR activation. The cytotoxicity of the compounds screened against the HepG2-AhR-luc cell line was tested in parallel by measuring the cell viability using CellTiter-Fluor assay in the same wells.
# Tox21 Assay Protocol Summary: 4000 cells in 5 uL/well were dispensed into white wall/solid bottom 1536-well plates using a Multidrop Combi (Thermo Fisher Scientific Inc., Waltham, MA) dispenser. After the assay plates were incubated at 37C for 5 h, 23 nL of compound or DMSO vehicle was transferred to the assay plates by a pintool station (Kalypsys, San Diego, CA). The plates were incubated at 37C for 24 hr. For cell viability measurement, 1 ul/well of CellTiter-Fluor reagent (Promega, Madison, WI) was added into the assay plates using a Flying Reagent Dispenser (FRD) (Aurora Discovery, CA),and then the assay plates were incubated at 37C for 30 min. The fluorescence intensity in the plates was measured using a ViewLux plate reader (PerkinElmer, Shelton, CT), followed by the addition of 4 uL of ONE-Glo Luciferase Assay reagent (Promega) using an FRD (Aurora Discovery). After the assay plates were incubated at room temperature for 30 min, luminescence intensity was measured using a ViewLux plate reader (Perkin Elmer).
# % is set by controls: 0 for no effect and ±100 for the full control effect; potency is the fitted concentration of half-maximal effect.
Compound,"viability change, negative = cytotoxic",Potency
CC(C)NC[C@@H](O)COc1ccc(CC(N)=O)cc1,-1.68% (inactive),–
CCCCNS(=O)(=O)c1ccc(C)cc1,12.8% (inactive),–
O=C(O)c1cc(N=Nc2ccc([N+](=O)[O-])cc2)ccc1O,–,53.5 µM (active)
CCN1C(=O)c2ccccc2C1Nc1ccc(OCCN2CCCCC2)cc1 (stereo not given),7.54% (inactive),–
C=C(C)c1cccc(C(=C)C)c1,-4.87% (inactive),–
CCC(CC)C(C)CCOC(C)=O (stereo not given),4.92% (inactive),–
O=C(Nc1ccc2c(O)c(N=Nc3ccc(N=Nc4ccc(S(=O)(=O)O)cc4)cc3)c(S(=O)(=O)O)cc2c1)c1ccccc1,–,19.3 µM (active)
COc1ccc(NC(=O)CC(C)=O)cc1,-3.29% (inactive),–
COc1cc(S(=O)(=O)O)c(C)cc1N=Nc1c(O)ccc2cc(S(=O)(=O)O)ccc12,–,9.69 µM (active)
C=CCn1c(=O)n(CC=C)c(=O)n(CC=C)c1=O,-1.41% (inactive),–
CCCC1CCC(=O)CC1,-1.41% (inactive),–
CC(C(=O)O)c1ccc2c(c1)[nH]c1ccc(Cl)cc12 (stereo not given),3.27% (inactive),–
CC[C@H](C)COC(=O)/C=C/c1ccc(N=Cc2ccc(OC)cc2)cc1,-9.78% (inactive),–
Cc1cccc2cccnc12,11% (inactive),–
Nc1nc2c(ncn2COCCO)c(=O)[nH]1,-0.0162% [at 32.5 µM] (inactive),–
CN1CCCCC1CCN1c2ccccc2Sc2ccc(S(C)=O)cc21 (stereo not given),-19.8% (inactive),–
CCCC(=O)OCCc1ccccc1,-3.48% (inactive),–
O=C(O)Cc1ccccc1Nc1c(Cl)cccc1Cl,–,inactive
O=C(Oc1ccccc1)Oc1ccccc1,10.1% (inactive),–
C#CC1(O)CC[C@H]2[C@@H]3CCC4=CCCC[C@@H]4[C@H]3CC[C@@]21C (stereo not given in full),-3.79% [at 32.5 µM] (inactive),–

Compound,"viability change, negative = cytotoxic",Potency
CC1(C)CCC[C@]2(C)[C@H]3CC(=O)O[C@]3(C)CC[C@@H]12,5.65% (inactive),–
NC(=O)c1cccc([N+](=O)[O-])c1,4.25% (inactive),–
CC(C)Cn1cnc2c(N)nc3ccccc3c21,-1.05% (inactive),–
CCOC(=O)Cn1cccc1-c1nc(-c2ccc(OC)cc2)c(-c2ccc(OC)cc2)s1,0.765% (inactive),–
CCC(=O)OC(=O)CC,3.36% (inactive),–
COc1cccc(OC)c1C(=O)O,-3.01% (inactive),–
O=C(/C=C/c1ccc(O)c(O)c1)O[C@@H](C(=O)O)[C@@H](OC(=O)/C=C/c1ccc(O)c(O)c1)C(=O)O,-4.37% (inactive),–
CC1(C)[C@@H](O)CC[C@]2(C)[C@H]3C(=O)C=C4[C@@H]5C[C@@](C)(C(=O)O)CC[C@]5(C)CC[C@@]4(C)[C@]3(C)CC[C@@H]12,–,inactive
Cc1nc(-c2ccc(Cl)cc2)oc1COC(C)(C)C(=O)O,11.4% (inactive),–
COc1cc(/C=C/c2ccccc2)oc(=O)c1,12.5% [at 95 µM] (inactive),–
CCN(CC)c1ccc2c(-c3ccc(S(=O)(=O)O)cc3S(=O)(=O)[O-])c3ccc(=[N+](CC)CC)cc-3oc2c1,–,6.31 µM (active)
c1ccc(C(O[C@@H]2CCCN(CCc3ccc4c(c3)OCO4)C2)c2ccccc2)cc1,-5.24% (inactive),–
O=C(O)c1cc(O)c2ccccc2c1O,–,54.5 µM (active)
O=C1CCCCCCCCCCCCCCCO1,0.465% (inactive),–
CN(C)Cc1ccccc1O,-1.02% (inactive),–
O=C1NC(=O)[C@@H]2CC=CC[C@H]12,-8.52% (inactive),–
CCCCCCCCCCC[C@@H](C[C@@H]1OC(=O)[C@H]1CCCCCC)OC(=O)[C@H](CC(C)C)NC=O,-2.12% (inactive),–
S=c1nccc[nH]1,5.61% (inactive),–
CC(=O)OCC=C(C)C,9.36% (inactive),–
O=C(/C=C/c1ccccc1)OC/C=C/c1ccccc1,-2.18% (inactive),–
